# Bioassay records: PubChem BioAssay, National Center for Advancing Translational Sciences (NCATS)
# Rows were chosen to be rich in hits. Some 18% of all compounds tested hit in one or more screens of this group.
# HepG2 tox = HepG2 cytotoxicity, counter-screen for TGF-b inhibitors; HepG2 CAGA-GFP viability, ATP luminescence, 18 h; Potency, µM (titrated, usually from 46.1 µM), inactives show at the top dose activity change, negative = cytotoxicity, actives largely listed as cytotoxic; AID 588856; 410,000 compounds, 0.76% hits; note: potency is the fitted concentration of half-maximal effect
#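 CellTiter-Glo luminescence gave cytotoxicity after 18 hours at 37 degrees C. The cells were HepG2 CAGA-GFP in 1% FBS DMEM, stimulated with 500 pg/mL TGF-beta after compound addition. %Activity was normalised to no-cell wells (complete cell-killing) and DMSO (no toxicity), and curves were fitted and classified.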
# DT40 TDP1 no CPT = qHTS for Inhibitors of human tyrosyl-DNA phosphodiesterase 1 (TDP1): qHTS in cells in absence of CPT; DT40 Tdp1-/- hTDP1 cells, no CPT, ATP luminescence, 48 h; Potency, µM (highest dose often 46.2 µM), for the others: top-dose activity change, negative = growth inhibition, most hits filed as inhibitors; 420,000 compounds, 15% hits; AID 686978, 2013; note: potency is the fitted concentration of half-maximal effect; % is set by controls: 0 for no effect and ±100 for the full control effect; nearly all actives have a fitted effect of over 55% in size
#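 Cells were dispensed at 400 per well, compounds added by pin tool, plates incubated ≥48 hr at 37 °C, then CellTiter-Glo added for 30 min at room temperature before luminescence reading. Line: DT40 Tdp1-/- complemented with hTDP1; camptothecin omitted.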
# TDP1 block = blocks human tyrosyl-DNA phosphodiesterase 1 | 350,000 compounds, 0.28% hits | Potency, µM (top dose mostly 130 µM), inactives show at the top dose activity change, negative = inhibition, actives largely listed as inhibitors | Q9NUW8 | recombinant TDP1, AlphaScreen DNA substrate cleavage | AID 485290; note: potency is the fitted concentration of half-maximal effect; % is set by controls: 0 for no effect and ±100 for the full control effect; nearly all actives have a fitted effect of over 40% in size
# Target sequence (Q9NUW8 whole entry, looked up): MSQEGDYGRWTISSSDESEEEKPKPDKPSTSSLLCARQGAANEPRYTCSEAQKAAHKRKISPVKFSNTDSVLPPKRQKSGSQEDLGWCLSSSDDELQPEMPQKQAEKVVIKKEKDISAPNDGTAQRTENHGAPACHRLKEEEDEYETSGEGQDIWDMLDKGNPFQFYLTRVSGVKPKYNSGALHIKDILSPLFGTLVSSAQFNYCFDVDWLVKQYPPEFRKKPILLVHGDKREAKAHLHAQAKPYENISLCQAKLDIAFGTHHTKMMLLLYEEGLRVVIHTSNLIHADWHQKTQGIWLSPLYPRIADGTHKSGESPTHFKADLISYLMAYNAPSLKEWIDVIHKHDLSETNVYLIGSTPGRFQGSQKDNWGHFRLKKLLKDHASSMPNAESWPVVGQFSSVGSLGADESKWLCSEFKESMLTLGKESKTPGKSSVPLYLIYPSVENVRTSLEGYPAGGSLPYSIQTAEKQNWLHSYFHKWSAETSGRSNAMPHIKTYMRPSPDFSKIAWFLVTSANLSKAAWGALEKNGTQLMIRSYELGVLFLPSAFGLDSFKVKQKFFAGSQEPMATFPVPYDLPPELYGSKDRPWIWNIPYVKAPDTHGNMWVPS
#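 Recombinant human Tdp1 (E. coli-expressed, 1 nM final) preincubated with compounds 15 min at room temperature, then 5'-biotin/3'-phosphotyrosine-FITC DNA substrate (15 nM final) added for 5 min. AlphaScreen beads (10 ug/ml final) added 10 min; cleavage lowers signal.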
# IL-1B inflam inh = inhibitors of inflammasome signaling (IL-1 beta secretion); THP-1 LPS/ATP IL-1B secretion, AlphaLISA, 16 h; active compounds read low; 360,000 compounds, 4.7% hits; activity change, % at 57.5 µM; in the data active = activity change below about -50%; inconclusive = mostly about -30% to -49%; note: % is set by controls: 0 for no effect and ±100 for the full control effect
#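 THP-1 cells pretreated 1 hr with compounds (up to 57.5 uM final), then stimulated with LPS (250 ng/mL final) plus ATP (1.25 mM final); secreted IL-1B measured by AlphaLISA after 16 hr, decreased signal indicating inhibition.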
# TGFb SMAD3 inh = inhibitors of TGF-b signaling; HepG2 CAGA-GFP TGF-b/SMAD3 reporter, GFP fluorescence, 18 h; TGF-beta stimulated, 500 pg/mL final; 410,000 compounds, 1.2% hits; Potency, µM (top dose mostly 46.1 µM), for inactives: top-dose activity, negative = inhibition, actives largely listed as inhibitors; AID 588855; note: potency is the fitted concentration of half-maximal effect; % is set by controls: 0 for no effect and ±100 for the full control effect; nearly all actives have a fitted effect of over 65% in size
#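 Per well, imaged GFP fluorescence of HEPG2 CAGA-GFP cells gives the signal; cells get compound, then TGF-beta (500 pg/mL final), 18 h at 37 degrees C; %Activity versus -TGF-beta and +DMSO controls.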
# TDP1 cell CPT = growth inhibition of DT40 Tdp1-/-;hTDP1 cells with camptothecin (screen for TDP1 inhibitors); chicken DT40 Tdp1-/-;hTDP1 cells + 20 nM CPT, ATP luminescence, 48 h; Potency, µM (series often up to 46.2 µM), for the others: top-dose activity change, negative = growth inhibition, actives largely listed as inhibitors; 420,000 compounds, 12% hits; note: potency is the fitted concentration of half-maximal effect; % is set by controls: 0 for no effect and ±100 for the full control effect; nearly all actives have a fitted effect of over 55% in size
#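 Cell growth measured by CellTiter-Glo luminescence after a minimum 48 h, 37 C compound exposure with 20 nM CPT in Tdp1-knockout DT40 cells stably expressing hTDP1, seeded 400/well; qHTS titration format.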
# * hit, by the source's call; ? = inconclusive; . = no result given; [ ] = remark or other dose. Unless noted, calls come from the whole dose curve; as a rule, active = well fitted curve in the direction sought with a large enough effect; inconclusive = small, poorly fitted or top-dose-only effect, or another doubt; inactive = no such curve, though single readings can be large; an effect the other way counts as inactive or inconclusive.
SMILES,HepG2 tox,DT40 TDP1 no CPT,TDP1 block,IL-1B inflam inh,TGFb SMAD3 inh,TDP1 cell CPT
Clc1nc2nc3n(c2nc1Cl)CCC3,3.5%,11.9%,0.6%,-11.3,10.1%,11.1%
CC(C)NC(=O)N1CC[C@@]2(CCCN(C(=O)c3csnn3)C2)C1,.,0.3%,.,.,.,6.1%
Cn1c(SCC(=O)NNC(=O)Nc2ccccc2)nnc1-c1ccccc1,-36.0%,0.5%,.,15.6,0.7%,13.0%
CCC(C)c1ccc(NC(=O)C2CCCN(c3ncccn3)C2)cc1 (configuration not stated),-34.2%,18.4µM*,-2.1%,41.5,-37.8%,20.6µM*
Cc1ccc(S(=O)(=O)C2(C(=O)NCc3ccc4c(c3)OCO4)CC2)cc1,-0.2%,18.4µM*,2.2%,17.1,2.1%,?
CCCc1nc2cc(C)c(Br)c(C)n2c1Cc1ccccc1OC,.,14.6µM*,.,19.9,.,25.9µM*
COc1cccc(CN(C)C(=O)C2CCCN(C(=O)c3ccc(Cl)cc3)C2)c1 (configuration not stated),-11.4%,?,.,11.9,0.1%,20.6µM*
CC(=O)c1ccc(N2CCN(c3ccc(NC(=O)c4cccs4)cc3C(=O)O)CC2)cc1,-3.3%,-12.9%,-1.5%,.,?,-4.8%
CCN(CC)CCNC(=O)c1cc2c(=O)n(CC)c3ccccc3c2s1,-11.7%,18.4µM*,.,-55.7*,0.2%,?
CC(C)NC(=O)CN1C(=O)CCn2nc(-c3cn(C)c4ccccc34)cc21,15.2%,-7.6%,6.5%,.,30.0%,-12.4%
CO[C@H]1[C@H](NC(=O)c2ccco2)c2ccccc2C12CCN(Cc1cnn(-c3ccccc3)c1)CC2,.,-17.7%,.,.,.,11.0%[9.04 µM]
COC(=O)[C@H](CC(C)C)NC(=O)/C=C/[C@H]1O[C@@H](n2ccc(=O)[nH]c2=O)[C@H](O)[C@@H]1O,-2.5%,9.4%,.,33.7,-10.2%,1.5%
Cc1ccc(-n2ncc3c(Nc4ccccc4C)ncnc32)cc1,-21.8%,16.4µM*,4.7%,.,1.0%,?
COc1ccc(-c2nc3scc(CCNS(=O)(=O)c4c(C)noc4C)n3n2)cc1OC,-22.6%,?,5.2%,.,?,-21.2%
O=C(Nc1ccncc1)c1cc(S(=O)(=O)N2CCCC2)ccc1Cl,-20.4%,?,-1.1%,60.6,-14.8%,?
O=S1(=O)CC(N2CCN(Cc3ccccc3F)CC2)CN1Cc1cn(Cc2cccc(Cl)c2)nn1 (configuration not stated),.,20.6µM*,.,-7.1,.,?
O=C(O)CC(CC(=O)O)c1ccsc1,-2.9%,1.5%,1.4%,11.1,-2.5%,6.9%
COc1ccccc1N1CCN(C[C@@H](C(=O)NC(C)(C)C)c2ccccc2)CC1,.,?,-12.4%[56.1 µM],.,.,-34.5%
COc1ccc(-c2nc3ncccc3n2O)cc1,14.1µM*,-20.3%,.,-6.4,-4.2%,-4.0%
O=C(NCc1ccncc1)c1ccc(OCc2ccccc2)cc1,-14.8%,13µM*,.,-20.0,-7.1%,20.6µM*
NC(=O)CSc1cn(CCNC(=O)c2cccs2)c2ccccc12,-8.1%,-17.0%,.,41.0,-6.7%,-4.0%
CCc1nnc2c3ccccc3nc(Nc3ccc(F)c(Cl)c3)n12,-0.2%,18.4µM*,2.5%,.,14.2%,18.4µM*
CCOP(=O)(OCC)c1nc(-c2cccc3ccccc23)oc1NCc1ccc(OC)cc1,-32.7%,?,-2.6%,-75.0*,?,?
CC(C)c1ccc(OCC(=O)Nc2c(C(=O)c3ccc(F)cc3)oc3ccccc23)cc1,-10.5%,-9.6%,1.1%,.,1.1%,-1.0%
CCN1CCc2c(sc(NC(=O)c3ccc(S(=O)(=O)N(C)c4ccccc4)cc3)c2C(=O)NC)C1,-22.7%,20.6µM*,7.8%,0.0,23.1%,16.4µM*
SMILES,HepG2 tox,DT40 TDP1 no CPT,TDP1 block,IL-1B inflam inh,TGFb SMAD3 inh,TDP1 cell CPT
CC(=O)c1ccc(N2CCN(C(=O)c3ccco3)CC2)c(F)c1,4.8%,?,-7.7%,-6.8,20.7%,?
CCc1ccc(-c2nc3cc(NC(=O)c4ccc(C)c(C)c4)ccc3o2)cc1,-9.6%,?,4.5%,.,-30.2%,?
CC(C)c1ccc(NC(=O)c2cc(S(=O)(=O)NCCc3ccccc3)ccc2F)cc1,-70.9%,10.3µM*,2.6%,.,?,14.6µM*
Nc1c(C(=O)NC2CC2)sc2nc3c(c(-c4ccco4)c12)CC/C3=C/c1ccco1,-3.1%,16.4µM*,0.0%,-74.7*,0.0%,18.4µM*
CC(=O)N1CCc2cc(S(=O)(=O)NC(Cc3ccccc3)C(=O)Nc3cc(C)ccc3C)ccc21 (configuration not stated),-2.3%,-21.5%,-2.3%,.,-20.6%,-0.4%
COc1cc(CCC(=O)Nc2ccc(C)c(S(=O)(=O)N3CCCCCC3)c2)cc(OC)c1OC,-10.1%,7.31µM*,1.1%,3.4,?,10.3µM*
Cc1ccc(N(CC(=O)NCCSCc2ccco2)S(=O)(=O)c2ccc(F)cc2)cc1,3.8%,23.1µM*,4.8%,-23.2,-20.8%,25.9µM*
COc1ccc[n+](CC(=O)c2ccc(F)cc2)c1,-0.1%,-24.6%,.,.,-1.1%,1.0%
CCCN1C(=O)/C(=C\c2ccncc2)SC1=Nc1ccccc1,-35.3%,?,2.6%,-98.3*,-6.8%,?
O=C(c1ccc(C(F)(F)F)cc1)N(Cc1cc2ccc(F)cc2nc1N1CCOCC1)C1CC1,.,?,.,.,.,2.8%[9.04 µM]
Cc1ccccc1CNC(=O)C(=O)NCC1CCCN1S(=O)(=O)c1cccs1 (configuration not stated),-17.4%,?,.,-4.2,20.7%,?
CCCOc1ccccc1C1CC(=O)Nc2cc3c(cc21)OCCO3 (configuration not stated),1.3%,0.651µM*,10.3%[56.1 µM],13.9,?,0.731µM*
Cc1ccc(C)c(S(=O)(=O)NCCc2csc(-c3ccc(Cl)cc3)n2)c1,-94.4%,16.4µM*,0.6%,.,11.2µM*,29.1µM*
Cc1[nH]n(-c2ccccc2)c(=O)c1/C=N/O,-30.0%,-19.2%,1.1%,13.6,-13.0%,-19.7%
